Source: PubChem BioAssay (NCATS)
Inconclusive results are not listed. A number with no mark means an inactive call. The source made the active and inactive calls. Calls follow the shape of the dose curve; as a rule, active = well fitted curve in the direction sought with a large enough effect; inconclusive = small, poorly fitted or top-dose-only effect, or another doubt; inactive = no such curve, though single readings can be large; an effect the other way counts as inactive or inconclusive.

These molecules were tested against Aldehyde dehydrogenase, mitochondrial (Homo sapiens) (UniProt P05091) (assay: qHTS for Inhibitors of the Aldehyde Dehydrogenase Family (ALDH2) Primary screen (AID 2061308; also: nearly all actives have a fitted effect of over 55% in size; also: potency is read from the fitted curve at half-maximal effect;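 as to activity change, negative = inhibition: plate controls were vehicle for no effect and reference inhibitor for full effect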)). Settings: ALDH2 enzyme inhibition qHTS, 1536-well; series mostly up to 56 µM; activity change, negative = inhibition: at the top concentration.

First: COc1ccc2c(c1)N1C(=O)C[C@@]34C=CC[N@+]5([O-])CC[C@H]2[C@H](CC3)[C@@]145
Second: COc1cccc(NC(=S)N2CCN(c3ccc(C(F)(F)F)cc3[N+](=O)[O-])CC2)n1
The “activity change, negative = inhibition” value of the first is higher: -8.34% for the first, -11.1% for the second.

First: N#Cc1ccc(C[C@H](C(=O)O)N2C(=O)c3ccc(C(=O)O)cc3C2=O)cc1
Second: O=C(O)c1ccc(S(=O)(=O)N[C@H](Cc2ccc([N+](=O)[O-])cc2)C(=O)O)cc1
The “activity change, negative = inhibition” value of the first is higher: 3.63% for the first, -0.872% for the second.

Going from `COC(=O)C1CCc2sc(NC(=O)Cc3ccccc3)c(C(=O)Nc3ccc(Cl)cc3)c21` (stereo not given) to `COc1ccc(NC(=O)C(OC(=O)CNC(=O)c2ccccc2)c2ccccc2)cc1F` (stereo not given), the “activity change, negative = inhibition” value falls from 8.6% to 0.0767%.

Compared with `Cn1nnnc1Sc1ncnc2scc(-c3ccccc3C#N)c12`, `COC(=O)c1ccccc1-c1ccc(/C=c2\sc3nc4cc(Br)cnc4n3c2=O)o1` is lower in “activity change, negative = inhibition” value: 9.73% for the first, -5.88% for the second.

First: Nc1scc2c(C(=O)O)nn(-c3ccccc3)c(=O)c12
Second: Nc1cccc(S(=O)(=O)Nc2cnccc2C(=O)Nc2nc(-c3ccccc3)cs2)c1
The “activity change, negative = inhibition” value of the first is lower: -21% for the first, -4.23% for the second.

First: Cc1ccc(OCCn2c(CCNC(=O)C3CCCCCC3)nc3ccccc32)cc1
Second: COc1ccc(C(=O)Oc2ccc(-c3nc4ccccc4[nH]3)cc2)cc1OC
The “activity change, negative = inhibition” value of the first is lower: -12.8% for the first, 7.86% for the second.

Compared with `NC(=O)C1CCN(c2nc(-c3cccnc3)cs2)CC1`, `NC(=O)C1CCN(c2ncc(Br)s2)CC1` is lower in “activity change, negative = inhibition” value: 3.77% for the first, -24.3% for the second.

First: CCCn1c(-c2ccc(F)cc2)nc2c(N(C)CCN(C)C)nc(C)nc21
Second: CCCn1c(C)nc2c(NCCCCN(C)C)nc(C)nc21
The “activity change, negative = inhibition” value of the first is lower: -14.4% for the first, 0.145% for the second.

Going from `O=C(N[C@H]1CCCc2c1cnn2-c1ccc(F)cc1F)c1ccccn1` to `Cc1cc2c(s1)c1cnn(Cc3cccc4cccnc34)c(=O)c1n2C`, the “activity change, negative = inhibition” value falls from 5.71% to -22.8%.

Going from `Cc1cc(C)n2ncc(C(=O)NCC(C)C)c2n1` to `Cc1cc(C)nc(NC(=S)N2CCN(c3cc(Cl)cc(Cl)n3)CC2)c1`, the “activity change, negative = inhibition” value rises from -4.57% to -1.64%.

First: CN1CCN(C(=O)c2ccc(-c3cnc4c(O)ccc(C(=O)O)c4c3)cc2)CC1
Second: O=C([C@H](Cc1ccc(O[S+](=O)([O-])c2ccccn2)cc1)N[S+](=O)([O-])c1cccc2cnccc12)N1CCN(c2ccccc2)CC1
The “activity change, negative = inhibition” value of the first is lower: -20.4% for the first, -12.5% for the second.

First: CCC(=O)NC(c1cc(Cl)c2cccnc2c1O)C1CC1 (stereo not given)
Second: Cc1cc(-c2nnc3n2CCCCC3)c(C)n1-c1cccc(Cl)c1
The “activity change, negative = inhibition” value of the first is lower: -2.03% for the first, 3.02% for the second.

Going from `Cc1c(C(=O)OCC(C)(C)C)[nH]c2c1C(=O)CC(c1ccco1)C2` (stereo not given) to `COc1ccc(NC(=O)c2[nH]c(C)c(C(C)=O)c2C)cc1S(=O)(=O)Nc1ccc(C#N)cc1`, the “activity change, negative = inhibition” value rises from -20.7% to -5.54%.

First: COCCNC(=O)Nc1ccc2nc(-c3cccs3)c(-c3cccs3)nc2c1
Second: Cc1ccc(CNc2ccccc2C(=O)Nc2nc(-c3ccccc3)cs2)cc1
The “activity change, negative = inhibition” value of the first is lower: -17.4% for the first, -1.39% for the second.

Going from `c1nc(NC[C@@H]2CCCO2)c2cc(-c3ccc4c(c3)OCO4)ccc2n1` to `COc1ccc(C2Nc3ccccc3C(=O)N2Cc2ccc3c(c2)OCO3)cc1COc1c(C)cc(NC(C)=O)cc1C` (stereo not given), the “activity change, negative = inhibition” value falls from 2.64% to 0.752%.

First: COc1ccc([S+](=O)([O-])Nc2ccc(-c3nc4ccccc4[nH]3)cc2)cc1OC
Second: FC(F)(F)c1cccc(Nc2ccc(CNc3nc(-c4ccccc4C(F)(F)F)nc4ccccc34)cc2)c1
The “activity change, negative = inhibition” value of the first is higher: -1.39% for the first, -19.2% for the second.

First: Clc1ccc(CN(CCCNc2ncnc(NCCCc3cnc[nH]3)n2)c2ccc(Br)cn2)cc1Cl
Second: Cc1cc(C)nc(NC(=S)N2CC3CN(c4ccc(Cl)cc4C(F)(F)F)CC3C2)c1 (stereo not given)
The “activity change, negative = inhibition” value of the first is lower: 1.52% for the first, 7.9% for the second.

`O=C1CN(S(=O)(=O)c2ccc3c(c2)OCCO3)CCN1S(=O)(=O)c1c(F)cccc1F` was tested, and the “activity change, negative = inhibition” value was 3.27%.

In the case of `O=C1Nc2ccccc2/C1=C/c1cc(Cl)c(O)c(Cl)c1`, the Potency is reported as “inactive”.
For `CC(C)c1ccccc1-c1ncc(F)c(NC2(c3ccc(-c4cccnc4)cc3)CC2)n1`, the Potency was “inactive”.
`O=C1Nc2ccccc2C12CC2c1cc(Cl)c(O)c(Cl)c1` (stereo not given) was tested, and the Potency was “inactive”.
With `O=C1Nc2cc(Cl)ccc2Nc2cscc21` the Potency was 14.1 µM (active).

In the case of `COc1cc(O)c(C(CC(=O)N2CCCCCC2)c2ccc3c(c2)OCO3)c(OC)c1` (stereo not given), the “activity change, negative = inhibition” value is reported as 9.39% [at 114 µM].

Each molecule was assayed against Retinaldehyde dehydrogenase 3 (Homo sapiens) (UniProt P47895) (assay: qHTS for Inhibitors of the Aldehyde Dehydrogenase Family (ALDH1A3) Primary screen (AID 2061315;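 also: plate controls were DMSO vehicle for no effect and reference inhibitor for full effect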)). Settings: ALDH inhibition qHTS; series mostly up to 56 µM; activity change, negative = inhibition: at the top concentration.

First: COc1ccc2c(c1)N1C(=O)C[C@@]34C=CC[N@+]5([O-])CC[C@H]2[C@H](CC3)[C@@]145
Second: COc1cccc(NC(=S)N2CCN(c3ccc(C(F)(F)F)cc3[N+](=O)[O-])CC2)n1
The “activity change, negative = inhibition” value of the first is lower: -3.32% for the first, 29.8% for the second.

Going from `N#Cc1ccc(C[C@H](C(=O)O)N2C(=O)c3ccc(C(=O)O)cc3C2=O)cc1` to `O=C(O)c1ccc(S(=O)(=O)N[C@H](Cc2ccc([N+](=O)[O-])cc2)C(=O)O)cc1`, the “activity change, negative = inhibition” value rises from -2.67% to 0.566%.

First: COC(=O)C1CCc2sc(NC(=O)Cc3ccccc3)c(C(=O)Nc3ccc(Cl)cc3)c21 (stereo not given)
Second: COc1ccc(NC(=O)C(OC(=O)CNC(=O)c2ccccc2)c2ccccc2)cc1F (stereo not given)
The “activity change, negative = inhibition” value of the first is higher: 3.47% for the first, 1.26% for the second.

Going from `Cn1nnnc1Sc1ncnc2scc(-c3ccccc3C#N)c12` to `COC(=O)c1ccccc1-c1ccc(/C=c2\sc3nc4cc(Br)cnc4n3c2=O)o1`, the “activity change, negative = inhibition” value rises from 6.41% to 15.1%.

Compared with `Nc1scc2c(C(=O)O)nn(-c3ccccc3)c(=O)c12`, `Nc1cccc(S(=O)(=O)Nc2cnccc2C(=O)Nc2nc(-c3ccccc3)cs2)c1` is higher in “activity change, negative = inhibition” value: -14.5% for the first, 5.73% for the second.

Going from `Cc1ccc(OCCn2c(CCNC(=O)C3CCCCCC3)nc3ccccc32)cc1` to `COc1ccc(C(=O)Oc2ccc(-c3nc4ccccc4[nH]3)cc2)cc1OC`, the “activity change, negative = inhibition” value rises from -4.2% to 7.18%.

First: NC(=O)C1CCN(c2nc(-c3cccnc3)cs2)CC1
Second: NC(=O)C1CCN(c2ncc(Br)s2)CC1
The “activity change, negative = inhibition” value of the first is higher: -10.7% for the first, -16.8% for the second.

Compared with `CCCn1c(-c2ccc(F)cc2)nc2c(N(C)CCN(C)C)nc(C)nc21`, `CCCn1c(C)nc2c(NCCCCN(C)C)nc(C)nc21` is higher in “activity change, negative = inhibition” value: 0.826% for the first, 9.8% for the second.

First: O=C(N[C@H]1CCCc2c1cnn2-c1ccc(F)cc1F)c1ccccn1
Second: Cc1cc2c(s1)c1cnn(Cc3cccc4cccnc34)c(=O)c1n2C
The “activity change, negative = inhibition” value of the first is lower: -4.51% for the first, 6.66% for the second.

Going from `Cc1cc(C)n2ncc(C(=O)NCC(C)C)c2n1` to `Cc1cc(C)nc(NC(=S)N2CCN(c3cc(Cl)cc(Cl)n3)CC2)c1`, the “activity change, negative = inhibition” value falls from -7.23% to -16.9%.

Going from `CN1CCN(C(=O)c2ccc(-c3cnc4c(O)ccc(C(=O)O)c4c3)cc2)CC1` to `O=C([C@H](Cc1ccc(O[S+](=O)([O-])c2ccccn2)cc1)N[S+](=O)([O-])c1cccc2cnccc12)N1CCN(c2ccccc2)CC1`, the “activity change, negative = inhibition” value falls from 31.8% to -12.9%.

Compared with `CCC(=O)NC(c1cc(Cl)c2cccnc2c1O)C1CC1` (stereo not given), `Cc1cc(-c2nnc3n2CCCCC3)c(C)n1-c1cccc(Cl)c1` is higher in “activity change, negative = inhibition” value: -14.7% for the first, -7.28% for the second.

First: Cc1c(C(=O)OCC(C)(C)C)[nH]c2c1C(=O)CC(c1ccco1)C2 (stereo not given)
Second: COc1ccc(NC(=O)c2[nH]c(C)c(C(C)=O)c2C)cc1S(=O)(=O)Nc1ccc(C#N)cc1
The “activity change, negative = inhibition” value of the first is higher: 3.61% for the first, -1.43% for the second.

Compared with `COCCNC(=O)Nc1ccc2nc(-c3cccs3)c(-c3cccs3)nc2c1`, `Cc1ccc(CNc2ccccc2C(=O)Nc2nc(-c3ccccc3)cs2)cc1` is higher in “activity change, negative = inhibition” value: -13.5% for the first, -7.35% for the second.

Going from `c1nc(NC[C@@H]2CCCO2)c2cc(-c3ccc4c(c3)OCO4)ccc2n1` to `COc1ccc(C2Nc3ccccc3C(=O)N2Cc2ccc3c(c2)OCO3)cc1COc1c(C)cc(NC(C)=O)cc1C` (stereo not given), the “activity change, negative = inhibition” value rises from -12.3% to -8.23%.

Compared with `COc1ccc([S+](=O)([O-])Nc2ccc(-c3nc4ccccc4[nH]3)cc2)cc1OC`, `FC(F)(F)c1cccc(Nc2ccc(CNc3nc(-c4ccccc4C(F)(F)F)nc4ccccc34)cc2)c1` is lower in “activity change, negative = inhibition” value: 10.5% for the first, 4.71% for the second.

Going from `Clc1ccc(CN(CCCNc2ncnc(NCCCc3cnc[nH]3)n2)c2ccc(Br)cn2)cc1Cl` to `O=C1Nc2cc(Cl)ccc2Nc2cscc21`, the “activity change, negative = inhibition” value falls from 10.4% to -15.6%.

Going from `O=C1CN(S(=O)(=O)c2ccc3c(c2)OCCO3)CCN1S(=O)(=O)c1c(F)cccc1F` to `Cc1cc(C)nc(NC(=S)N2CC3CN(c4ccc(Cl)cc4C(F)(F)F)CC3C2)c1` (stereo not given), the “activity change, negative = inhibition” value rises from -1.37% to 33.1%.

With `O=C1Nc2ccccc2/C1=C/c1cc(Cl)c(O)c(Cl)c1` the Potency was “inactive”.
For `CC(C)c1ccccc1-c1ncc(F)c(NC2(c3ccc(-c4cccnc4)cc3)CC2)n1`, the Potency was “inactive”.
With `O=C1Nc2ccccc2C12CC2c1cc(Cl)c(O)c(Cl)c1` (stereo not given) the Potency was “inactive”.

For `COc1cc(O)c(C(CC(=O)N2CCCCCC2)c2ccc3c(c2)OCO3)c(OC)c1` (stereo not given), the “activity change, negative = inhibition” value was -10.9% [at 114 µM].
